Drawing on PubChem BioAssay (EPA / NIEHS), this text covers outcome and AC50 for 14 molecules.

Values joined by “and” are separate entries in the source; they are usually repeats but may differ in a detail not shown here. Equal values may be shown once. Records with an inconclusive call do not appear. A structure can be active in one record and inactive in another. Active and inactive are the calls of the source. Rule for the calls, unless noted: active = hit-call score of the fitted dose curve at least 0.9, where 1 is the maximum; inactive = score below 0.9.

The target of test [1] is Retinoic acid receptor RXR-alpha (Homo sapiens) (UniProt P19793). The test can be described thus: ATG_RXRa_TRANS: Attagene TRANS-FACTORIAL HepG2 Assay for human Retinoid X Receptor alpha (RXRa) (AID 2283012; active = hit-call score of the fitted dose curve at least 0.9, where 1 is the maximum). In outline: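 HepG2 cells transiently transfected with GAL4-UAS reporter units and chimeric RXRa-Gal4 protein, treated 24 h. Reporter mRNA measured by RT-PCR, fluorescent labelling, HpaI digestion and capillary electrophoresis. Induction fitted against DMSO.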
Retinoic acid receptor RXR-alpha (Homo sapiens), sequence (P19793 whole entry, looked up, the tested form may be a part): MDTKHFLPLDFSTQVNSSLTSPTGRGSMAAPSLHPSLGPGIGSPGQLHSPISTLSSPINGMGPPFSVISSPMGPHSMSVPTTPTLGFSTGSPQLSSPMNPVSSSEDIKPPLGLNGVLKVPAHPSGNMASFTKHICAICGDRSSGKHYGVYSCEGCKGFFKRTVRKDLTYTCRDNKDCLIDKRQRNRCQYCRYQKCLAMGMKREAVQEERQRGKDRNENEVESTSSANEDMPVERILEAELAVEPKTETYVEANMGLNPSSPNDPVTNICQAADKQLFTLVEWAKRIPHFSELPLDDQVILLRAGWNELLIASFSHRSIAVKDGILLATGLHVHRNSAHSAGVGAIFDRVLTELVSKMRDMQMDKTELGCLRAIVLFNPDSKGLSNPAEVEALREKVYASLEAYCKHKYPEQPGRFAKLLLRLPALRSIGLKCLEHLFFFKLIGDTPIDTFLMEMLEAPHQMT

For test [2], the target named is human Retinoid X Receptor beta (RXRb), RXRB (gene 6257) (UniProt P28702). The test can be described thus: ATG_RXRb_TRANS: Attagene TRANS-FACTORIAL HepG2 Assay for human Retinoid X Receptor beta (RXRb) (AID 2283013; active = hit-call score of the fitted dose curve at least 0.9, where 1 is the maximum). In outline:
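HepG2 cells were transiently transfected with multiplexed GAL4-UAS reporters and a chimeric RXRb-Gal4 construct, then exposed for 24 h. Reporter mRNA was quantified by RT-PCR, FAM labeling, HpaI digestion and capillary electrophoresis; gain of signal was scored against DMSO.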

Test [3] deals with human Thyroid Receptor alpha (THRa1), THRA (gene 7067) (UniProt P10827). The test can be described thus: ATG_THRa1_TRANS: Attagene TRANS-FACTORIAL HepG2 Assay for human Thyroid Receptor alpha (THRa1) (AID 2283014; active = hit-call score of the fitted dose curve at least 0.9, where 1 is the maximum). In outline: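 Reporter transcript induction, read by capillary electrophoresis of 6-FAM-labelled RT-PCR products, reflects activity of a transfected THRa1-Gal4 fusion in HepG2 liver cells. Cells were dosed for 24 h; activity was fitted in the positive direction against DMSO.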
human Thyroid Receptor alpha (THRa1), THRA (gene 7067), sequence (P10827 whole entry, looked up, the tested form may be a part): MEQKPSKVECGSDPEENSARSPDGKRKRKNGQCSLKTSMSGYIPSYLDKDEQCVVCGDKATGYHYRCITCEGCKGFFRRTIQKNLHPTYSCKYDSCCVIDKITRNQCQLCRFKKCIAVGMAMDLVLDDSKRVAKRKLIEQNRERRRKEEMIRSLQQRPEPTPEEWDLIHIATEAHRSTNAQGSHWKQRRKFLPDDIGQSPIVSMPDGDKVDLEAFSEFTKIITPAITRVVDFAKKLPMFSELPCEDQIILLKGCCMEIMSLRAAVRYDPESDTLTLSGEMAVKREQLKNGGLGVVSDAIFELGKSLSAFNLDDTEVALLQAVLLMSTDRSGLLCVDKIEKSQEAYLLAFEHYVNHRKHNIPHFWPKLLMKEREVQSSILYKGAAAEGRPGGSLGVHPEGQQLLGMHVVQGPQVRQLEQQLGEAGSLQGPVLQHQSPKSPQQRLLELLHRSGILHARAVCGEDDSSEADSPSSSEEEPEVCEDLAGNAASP

Read-out in test [4]: E-selectin (Homo sapiens) (UniProt P16581)
The test can be described thus: BSK_3C_Eselectin: BioMAP Diversity Plus: 3C Assay for Eselectin Biomarker Activity (AID 2283015). The conditions noted are these: primary human endothelial cells (HUVEC); actives raise or lower the signal. In outline: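 ELISA read-out of E-selectin on endothelial monolayers after 24 h chemical treatment. Human umbilical vein primary cells served as the system, with DMSO defining baseline activity for bidirectional fitting.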

Read-out in test [5]: Interleukin-1 alpha (IL1a), IL1A (gene 3552)
The test can be described thus: BSK_BE3C_IL1a: BioMAP Diversity Plus: BE3C Assay for Interleukin-1 alpha (IL1a) Biomarker Activity (AID 2283016). The conditions noted are these: primary human bronchial epithelial cells; actives raise or lower the signal. In outline:
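Human primary bronchial epithelial cells, 24 h chemical exposure; IL-1a quantified by ELISA, fitted bidirectionally against DMSO. Cytotoxicity assessed in parallel by SRB total-protein staining at the time of measurement.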

Read-out in test [6]: Monocyte Chemoattractant Protein-1 (MCP1), CCL2 (gene 6347)
The test can be described thus: BSK_3C_MCP1: BioMAP Diversity Plus: 3C Assay for Monocyte Chemoattractant Protein-1 (MCP1) Biomarker Activity (AID 2283017). The settings on record: primary human endothelial cells (HUVEC); actives raise or lower the signal. In outline:
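ELISA read-out of MCP-1 from human umbilical vein endothelial cell cultures harvested 24 h post-dosing. Gain or loss of signal was fitted relative to DMSO.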

Read-out in test [7]: Monocyte Chemoattractant Protein-1 (MCP1), CCL2 (gene 6347)
The test can be described thus: BSK_4H_MCP1: BioMAP Diversity Plus: 4H Assay for Monocyte Chemoattractant Protein-1 (MCP1) Biomarker Activity (AID 2283018). The conditions noted are these: primary human endothelial cells (HUVEC); actives raise or lower the signal. In outline: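 Human umbilical vein endothelial cells (4H system) exposed to chemicals for 24 h in 96-well format. MCP-1 measured by ELISA; bidirectional fitting against DMSO, with SRB total-protein staining in parallel cultures for cytotoxicity.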

Read-out in test [8]: Human Leukocyte Antigen - DR isotype (HLADR), HLA-DRA (gene 3122)
The test can be described thus: BSK_3C_HLADR: BioMAP Diversity Plus: 3C Assay for Human Leukocyte Antigen - DR isotype (HLADR) Biomarker Activity (AID 2283019).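 For outcome: ELISA of cell-surface HLA-DR on HUVEC 24 h after dosing.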 The conditions noted are these: primary human endothelial cells (HUVEC); actives raise or lower the signal. In outline:
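ELISA readout of surface HLA-DR on human umbilical vein endothelium, taken 24 h after chemical treatment. Gain- and loss-of-signal were both fitted relative to DMSO.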

Read-out in test [9]: Interleukin-8 (IL8), CXCL8 (gene 3576)
The test can be described thus: BSK_3C_IL8: BioMAP Diversity Plus: 3C Assay for Interleukin-8 (IL8) Biomarker Activity (AID 2283020). The conditions noted are these: primary human endothelial cells (HUVEC); actives raise or lower the signal. In outline: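 Primary human umbilical vein endothelial cells were dosed for 24 h. IL-8 was quantified by ELISA and fitted bidirectionally against DMSO. Cytotoxicity was assessed in parallel cultures by SRB staining at 560 nm.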

Test [10] can be described thus: BSK_3C_SRB: Viability Assessment in the BioMAP Diversity Plus: 3C Assay (AID 2283023).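 Note: fitted both ways against DMSO so a hit may be signal rise or drop.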 The settings on record: primary human endothelial cells (HUVEC). In outline:
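Absorbance at 560 nm of sulforhodamine B-stained (0.1%) total protein served as a cytotoxicity readout in human umbilical vein endothelial cells, 24 h after chemical treatment. Signal was fitted bidirectionally relative to DMSO.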

Read-out in test [11]: Matrix Metallopeptidase 1 (MMP1), MMP1 (gene 4312)
The test can be described thus: BSK_BE3C_MMP1: BioMAP Diversity Plus: BE3C Assay for Matrix Metallopeptidase 1 (MMP1) Biomarker Activity (AID 2283024). The conditions noted are these: primary human bronchial epithelial cells; actives raise or lower the signal. In outline:
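Human primary bronchial epithelial cells (BE3C system) dosed for 24 h; MMP-1 quantified by ELISA. Bidirectional fit against DMSO; cytotoxicity tracked in parallel cultures by SRB total-protein staining.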

A short description of test [12]: BSK_3C_Vis: BioMAP Diversity Plus: 3C Assay for Morphology Visualization (AID 2283025).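 Note: light microscopy image of cell morphology used as background control; fitted both ways so gain or loss versus DMSO counts.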 The settings on record: primary human endothelial cells (HUVEC). In outline:
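Human umbilical vein endothelial cell morphology was inspected by light microscopy 24 h after chemical dosing; scored bidirectionally relative to DMSO.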

Read-out in test [13]: Pselectin, SELP (gene 6403)
The test can be described thus: BSK_4H_Pselectin: BioMAP Diversity Plus: 4H Assay for Pselectin Biomarker Activity (AID 2283026). The settings on record: primary human endothelial cells (HUVEC); actives raise or lower the signal. In outline:
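Primary human umbilical vein endothelial cells were treated 24 h, and cell-surface P-selectin was then quantified by ELISA. Bidirectional fit versus DMSO; cytotoxicity checked in parallel cultures by SRB total-protein staining.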

The nature of test [14]: BSK_4H_SRB: Viability Assessment in the BioMAP Diversity Plus: 4H Assay (AID 2283027).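 For AC50: curves fitted both ways versus DMSO so AC50 may be loss or gain.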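 Note: cells exposed to compound for 24 h before staining.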 The conditions noted are these: primary human endothelial cells (HUVEC). In outline: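 Human umbilical vein endothelial cells were dosed with chemical and, after 24 h, fixed with 10% TCA, stained with 0.1% sulforhodamine B, and read at 560 nm to give total protein as a cytotoxicity measure. Bidirectional fitting relative to DMSO control.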

A short description of test [15]: BSK_BE3C_SRB: Viability Assessment in the BioMAP Diversity Plus: BE3C Assay (AID 2283028).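 For AC50: fitted both ways so AC50 may mark signal gain or loss versus DMSO.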 The settings on record: primary human bronchial epithelial cells. In outline:
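Cells (human bronchial epithelial, primary) are treated with chemicals, and after 24 h the parallel cultures are fixed in 10% TCA. These are then stained with 0.1% SRB and read at 560 nm. Gain or loss of signal is fitted relative to DMSO.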

Read-out in test [16]: Thrombomodulin, THBD (gene 7056)
The test can be described thus: BSK_3C_Thrombomodulin: BioMAP Diversity Plus: 3C Assay for Thrombomodulin Biomarker Activity (AID 2283029). The settings on record: primary human endothelial cells (HUVEC); actives raise or lower the signal. In outline:
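Human umbilical vein endothelial cells were exposed to chemicals for 24 h; cell-surface thrombomodulin quantified by ELISA, with bidirectional fitting against DMSO baseline.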

Read-out in test [17]: Urokinase-type plasminogen activator receptor (uPAR), PLAUR (gene 5329)
The test can be described thus: BSK_4H_uPAR: BioMAP Diversity Plus: 4H Assay for Urokinase-type plasminogen activator receptor (uPAR) Biomarker Activity (AID 2283030). The settings on record: primary human endothelial cells (HUVEC); actives raise or lower the signal. In outline:
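Cell-surface uPAR ELISA signal, measured 24 h after dosing human umbilical vein endothelial cells, was analyzed with bidirectional fitting relative to DMSO. Parallel SRB staining of total protein tracked overt cytotoxicity.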

Read-out in test [18]: Vascular endothelial growth factor receptor 2 (Homo sapiens) (UniProt P35968)
The test can be described thus: BSK_4H_VEGFRII: BioMAP Diversity Plus: 4H Assay for Vascular endothelial growth factor receptor 2 (VEGFR2) Biomarker Activity (AID 2283031).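 For AC50: cell-surface VEGFR2 protein level quantified by ELISA.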 The settings on record: primary human endothelial cells (HUVEC); actives raise or lower the signal. In outline:
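ELISA read-out of VEGFRII in primary human umbilical vein endothelium, taken 24 h after chemical treatment. Responses are expressed relative to DMSO, with bidirectional fitting.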

Read-out in test [19]: Monokine induced gamma interferon (MIG), CXCL9 (gene 4283)
The test can be described thus: BSK_3C_MIG: BioMAP Diversity Plus: 3C Assay for Monokine induced gamma interferon (MIG) Biomarker Activity (AID 2283021). The settings on record: primary human endothelial cells (HUVEC); actives raise or lower the signal. In outline:
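HUVEC primary endothelial cultures dosed with chemical; MIG quantified by ELISA at 24 h. Data fitted bidirectionally against DMSO control, with parallel SRB total-protein staining for cytotoxicity.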

In test [20] the target is human Vitamin D Receptor (VDR), VDR (gene 7421) (UniProt P11473). The test can be described thus: ATG_VDR_TRANS: Attagene TRANS-FACTORIAL HepG2 Assay for human Vitamin D Receptor (VDR) (AID 2283022; active = hit-call score of the fitted dose curve at least 0.9, where 1 is the maximum). In outline: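 Steps: transfect HepG2 with GAL4-UAS-driven reporter constructs; dose compounds 24 h; isolate RNA, reverse-transcribe, PCR-amplify with 6-FAM-labelled primer extension and HpaI digestion; quantify fragments by capillary electrophoresis relative to DMSO.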
human Vitamin D Receptor (VDR), VDR (gene 7421), sequence (P11473 whole entry, looked up, the tested form may be a part): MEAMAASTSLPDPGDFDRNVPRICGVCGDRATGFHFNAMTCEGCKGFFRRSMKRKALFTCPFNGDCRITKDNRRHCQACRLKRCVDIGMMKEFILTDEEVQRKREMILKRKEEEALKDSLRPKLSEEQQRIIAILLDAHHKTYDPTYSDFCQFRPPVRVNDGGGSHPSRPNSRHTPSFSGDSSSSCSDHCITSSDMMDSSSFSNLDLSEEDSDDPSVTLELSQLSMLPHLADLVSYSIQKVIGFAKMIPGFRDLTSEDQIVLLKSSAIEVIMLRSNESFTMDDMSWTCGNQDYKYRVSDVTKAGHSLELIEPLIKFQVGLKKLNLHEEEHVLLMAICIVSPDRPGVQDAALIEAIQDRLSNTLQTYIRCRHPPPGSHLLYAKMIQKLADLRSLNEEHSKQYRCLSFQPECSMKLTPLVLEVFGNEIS

human Retinoid X Receptor beta (RXRb), RXRB (gene 6257), sequence (P28702 whole entry, looked up, the tested form may be a part): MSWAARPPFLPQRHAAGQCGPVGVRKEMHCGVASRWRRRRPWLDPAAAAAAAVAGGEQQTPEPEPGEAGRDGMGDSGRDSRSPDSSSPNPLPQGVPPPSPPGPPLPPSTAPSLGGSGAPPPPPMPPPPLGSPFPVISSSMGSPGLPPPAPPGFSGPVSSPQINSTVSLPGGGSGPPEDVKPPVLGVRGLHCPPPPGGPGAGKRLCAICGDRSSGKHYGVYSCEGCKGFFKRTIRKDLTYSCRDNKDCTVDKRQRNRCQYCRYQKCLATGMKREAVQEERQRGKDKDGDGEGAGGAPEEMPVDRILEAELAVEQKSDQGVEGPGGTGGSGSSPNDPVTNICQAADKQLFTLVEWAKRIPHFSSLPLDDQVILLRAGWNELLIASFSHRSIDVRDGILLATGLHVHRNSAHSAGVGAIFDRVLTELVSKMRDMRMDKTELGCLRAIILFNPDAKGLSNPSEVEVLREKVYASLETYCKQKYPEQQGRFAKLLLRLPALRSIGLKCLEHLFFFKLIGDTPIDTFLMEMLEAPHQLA
E-selectin (Homo sapiens), sequence (P16581 whole entry, looked up): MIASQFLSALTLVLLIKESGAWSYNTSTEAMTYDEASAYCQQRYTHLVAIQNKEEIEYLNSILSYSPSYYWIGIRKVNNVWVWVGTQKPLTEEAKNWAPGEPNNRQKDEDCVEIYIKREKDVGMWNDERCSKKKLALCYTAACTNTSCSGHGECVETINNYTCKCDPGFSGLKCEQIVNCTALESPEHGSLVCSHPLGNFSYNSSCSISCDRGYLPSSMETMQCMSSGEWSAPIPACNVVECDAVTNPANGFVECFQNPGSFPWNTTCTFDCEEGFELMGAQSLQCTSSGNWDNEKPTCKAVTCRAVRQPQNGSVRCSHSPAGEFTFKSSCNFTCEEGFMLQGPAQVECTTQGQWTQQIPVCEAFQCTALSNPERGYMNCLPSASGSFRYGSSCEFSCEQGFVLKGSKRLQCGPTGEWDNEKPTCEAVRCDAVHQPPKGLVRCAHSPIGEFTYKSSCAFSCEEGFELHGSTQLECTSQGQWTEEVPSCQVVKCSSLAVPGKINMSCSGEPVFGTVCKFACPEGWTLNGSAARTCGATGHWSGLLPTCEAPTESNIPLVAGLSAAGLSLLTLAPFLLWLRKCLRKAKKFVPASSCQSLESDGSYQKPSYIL

By AC50 is commonly meant the concentration at which the activity in the assay is half-maximal. With `c1ccc(CCc2ccccc2)cc1`, the molecule was classed as inactive in test [1], in test [2], in [3] and in test [18]. Also, the half-maximal activity concentration (AC50) in test [4] was 28.7 µM (active); in test [5] it was 27 µM (active); in test [6], 28.5 µM (active); in [7] it was 32.1 µM (active); in test [8], 15.3 µM (active); in [9], 25.8 µM (active). In addition, the AC50 in test [10] was 30.5 µM (active); in test [11], 20 µM (active); in test [12] it was 8.8 µM (active); in test [13] it was 35.7 µM (active); in test [14], 31 µM (active); in test [15], 33.2 µM (active). Further, the AC50 in [16] is 20 µM (active); in test [17] it was 32.2 µM (active).

For `C=Cc1ccc(C(C)(C)C)cc1`, the outcome in test [1] and in [2] was inactive.

`C=CC(=O)OCCCC`: the outcome in test [1], in test [2] and in [3] was inactive.

On to `Nc1ccc(NCCO)c([N+](=O)[O-])c1`, for which the outcome in test [1] and in test [3] was inactive. Further, the AC50 in [2] is 18.1 µM (active).

Consider `CC1(C)C(=O)N(Cl)C(=O)N1Br`, for which the call in test [1], in [2] and in test [3] was inactive.

Turning to `CC(=O)c1ccccn1`, the result in test [1], in test [2] and in test [3] was inactive.

`Nc1ccccc1[N+](=O)[O-]`: the molecule was called inactive in [1], in test [2] and in test [3].

Turning to `CCOC(=O)C(C#N)=C(c1ccccc1)c1ccccc1`, the molecule was called inactive in test [1], in test [3], in test [4], in test [5], in test [6] and in test [7]. Also, the outcome in test [8], in test [9], in test [19], in [13], in [14] and in [15] was inactive. The result in [16], in [17] and in [18] was inactive. Besides, the AC50 in test [2] was 26.6 µM (active); in [7] it was 1 µM (active); in [10], 25.6 µM (active) and 20 µM (active); in test [11], 25.2 µM (active) and 31.1 µM (active); in [16], 8.14 µM (active).

Regarding `Cc1ccc(S(=O)(=O)Oc2ccc(N=Nc3ccc(-c4ccc(N=Nc5c(O)ccc6cc(S(=O)(=O)O)cc(S(=O)(=O)O)c56)c(C)c4)cc3C)cc2)cc1`, the molecule was classed as inactive in test [1], in test [2], in test [3] and in test [20].

On to `Cc1cc(C)nc(NS(=O)(=O)c2ccc(N)cc2)n1`, for which the molecule was classed as inactive in test [1], in test [2] and in test [3].

For `COC(=O)Nc1ccc(Cl)c(Cl)c1`, the result in test [1], in test [3] and in [20] was inactive. Moreover, the concentration at half-maximal activity (AC50) in [2] was 45.1 µM (active).

Consider `COc1ccc(N)c([N+](=O)[O-])c1`, for which the molecule was called inactive in test [1], in [2], in test [3] and in [20].

Regarding `CC(C=O)Cc1ccc(C(C)(C)C)cc1` (configuration not stated), the outcome in test [1], in [2], in [5], in test [9], in test [19] and in test [20] was inactive. Further, the outcome in [11], in test [15] and in [16] was inactive. Moreover, the AC50 in test [4] is 30.8 µM (active); in [6], 30.6 µM (active); in test [7], 20 µM (active); in test [8] it was 30.3 µM (active); in [10] it was 31.2 µM (active); in test [12], 37.8 µM (active). Also, the AC50 in test [13] was 31.1 µM (active); in [14], 30.1 µM (active); in test [17], 29.7 µM (active); in test [18], 32.9 µM (active).

For `c1ccc(CN(Cc2ccccc2)Cc2ccccc2)cc1`, the outcome in test [1] and in test [20] was inactive. In addition, in test [2], the AC50 was 13.1 µM (active).
